The record followed here is PubChem BioAssay AID588773 (The Scripps Research Institute Molecular Screening Center, 2011).

Active and inactive are the calls of the source.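 Rule for the calls: active = inhibition of plasma PAF acetylhydrolase at a set limit or more at 0.1 µM, with tenfold selectivity over all off-targets; inactive = inhibition below the limit or weaker selectivity.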

A short description of this experiment: competitive ABPP of pPAFAH versus proteome off-targets – biochemical, gel-based, FP-Rh fluorescence, mouse, HTS hit compounds, selectivity assay for pPAFAH inhibitor project, late-stage follow-up (AID 588773). The note with it: MW 32 kDa protein, at 10 µM.

With `O=C(CCCSc1ccc(Cl)cc1)Nc1cc(S(=O)(=O)N2CCOCC2)ccc1O`, the compound was classed as inactive.
Then `O=C(Oc1ccc(-c2ccccc2)cc1)N1CCCCC1`, with “inactive”; and `CCCCOC(=O)c1ccc(OC(=O)N2CCOCC2)cc1`, with “inactive”.
Then `O=C(Oc1ccc(-c2ccccc2)cc1)N1CCOCC1`, with “inactive”.
Turning to `O=C(Oc1ccc(Oc2ccccc2)cc1)N1CCC(O)CC1`, the call was inactive.
Turning to `O=C(Oc1nsnc1N1CCOCC1)N1CCOCC1`, the outcome was inactive.
As for `O=C(/C=C/c1cccs1)c1cc(Br)ccc1OC(=O)N1CCOCC1`, the outcome was inactive.
